Measured values reported in publication PMC12136788.
Numbering of substitutions follows the chain as printed. The full ranking holds about 5,800 sequences; the median of “enrichment r” is about 0.68, and the highest 2% start at about 11. This is one part of a sample in which the highest values are shown more often than they occur.

B1: chr4:138167974:138168075:-|3pUTR|ENSG00000151012|msi1|FALSE|unique (ssRNA)
RNA: GGGAGUUCUACAGUCCGACGAUCCACAAAAUCUGCAUUGUCCAUGUGAGUAAAGUAAAAUAAUUCCUGUUAUUUUUUUCUGUUAGAAAUAAGUAUGGAGGAUAUGUUUUUAAAAAUUUAUGAGUUAAUUGAAAUAUCCAUAUACAACAGAGGAUUGAGCAUCA
B2: chr14:53043751:53043854:-|3pUTR|ENSG00000100523|unk|FALSE|unique (ssRNA)
RNA: GGGAGUUCUACAGUCCGACGAUCACUUAGAUUAAAUCUUGCUUUAUUUUUACUUUAAAAUUAGUCUUGCUAAGGCCUUAUGUUAGUUCAUACUUUCUUUUCAACAGUAAUCUUGUUUAUAAUCCAGUGUUUCUGUGUUUUAGGCAACAGAGGAUUGAGCAUCA
B3: chr5:72209348:72209524:+|3pUTR|ENSG00000131711|msi1_unk|FALSE|overlapping (ssRNA)
RNA: GGGAGUUCUACAGUCCGACGAUCUUAUGUCUUAUAAUCCUGCAUCACUUCUAUCCUAUCCAGUCAUAUCUAAUGUAGAAAAUUAGUUUCCAGUGAAAGUAAUAUGUAGUGCUUUUAUGAUAUUUGUGUGCAAUAUCCCCUCUUCAACAGAGGAUUGAGCAUCA
B4: chr21:34788506:34788607:-|3pUTR|ENSG00000159216|msi1|FALSE|unique (ssRNA)
RNA: GGGAGUUCUACAGUCCGACGAUCUUGUUAAUGCCUAUAACUUUUUUUCAAUUUUUUUGUGUGUGUUUCUAAGGACUUUUUCUUAGGUUUGCUAAAUACUGUAGGGAAAAAAAUGCUUCUUUCUACUUUGUUUAUUUUAGACUUCAACAGAGGAUUGAGCAUCA
B5: chr6:133987709:133987810:+|3pUTR|ENSG00000028839|unk|FALSE|unique (ssRNA)
RNA: GGGAGUUCUACAGUCCGACGAUCAAUAACAAAUAGGAAUUUUUUUUCUUGCAGAUUAGAAAUAAAAACGUGUAUAUAAACUCUAGGGAACCAGACUAGAAGUUUAUAGAUAAAGGAUAAUGUUUUAUGUUGCUAAUUUAAUAUCAACAGAGGAUUGAGCAUCA
B6: chr15:34978960:34979061:-|3pUTR|ENSG00000198146|msi1|FALSE|unique (ssRNA)
RNA: GGGAGUUCUACAGUCCGACGAUCGCCCUCUGUAUCCAUGUACUCUGCAUCUGUGGAUUAAACCAAUUGCAGAUCAAAAAUAUUAGAAAAAAUAAAAAUAAUACAAAUAAAAAUACAGUAUAACAGUUAUUUAAAUAGCAUUUACAACAGAGGAUUGAGCAUCA
B7: chr6:142752714:142752806:-|3pUTR|ENSG00000010818|msi1_unk|total|mutant (ssRNA)
RNA: GGGAGUUCUACAGUCCGACGAUCUUUUCUUUACUUUGCUUAUAUUCUUAUAAGCAUUUUUCCGCAGUAAUUUGUACAUAUUUCCGAAUUUGUGUAUCUGCUUUGUAAUAAAUGUAAUUUCUUUCCUUUUUUGGACACUUGGAUCAACAGAGGAUUGAGCAUCA
B8: chr10:62095068:62095169:+|3pUTR|ENSG00000150347|msi1|total|mutant (ssRNA)
RNA: GGGAGUUCUACAGUCCGACGAUCCCAUUUGCUUCAAUUAAUUAUUUACCUUCCUGUGGAAUAAUAUAUAUAUAUAUAUUUAACCGAACCACCGACCGACCCGCCGAAUUCCGAUUAUAAAUGUGUGAGUGCAGAUUAUCCUGCCAACAGAGGAUUGAGCAUCA
B9: chr9:123379744:123379845:-|3pUTR|ENSG00000119522|msi1|total|mutant (ssRNA)
RNA: GGGAGUUCUACAGUCCGACGAUCGUGUUUCAGCACCGAUUCCAGUUUCGCACCCUGGGCAGACCCCCAGGCCCCAUCCGGGACCGGGCAGAGGAGGUGCUGGCGGCCCCAGGGAAGGAGGGUGUGUACCCCAAGGCCCCCUGGCAACAGAGGAUUGAGCAUCA
B10: chr3:98797553:98797658:-|3pUTR|ENSG00000057019|msi1|total|mutant (ssRNA)
RNA: GGGAGUUCUACAGUCCGACGAUCAUUUCAUUCAUUGAAGAAUCAAUACAUAUUUUGUUUCAAAAUGUUUGAAACAAAAGACACCGAUGGCCGACUUUUAUUAAAACAUAUAUGGAUGUGGAAAGCACAUAUAUUAAUGCAGUCCAACAGAGGAUUGAGCAUCA
B11: chr15:52550718:52550819:-|3pUTR|ENSG00000128989|msi1|FALSE|unique (ssRNA)
RNA: GGGAGUUCUACAGUCCGACGAUCUUUAUAUAAACUUUUUAAAUGUAGAAACUUUUUACUUCCACACUCAGUUUUGGAGACCCUAGAAUAAAAGGCUUCAAUACUCUGCAUUCCAUGCCCUCUGCCACCUGCUUUUUUUUCCCCCAACAGAGGAUUGAGCAUCA
B12: chrX:100674576:100674677:+|3pUTR|ENSG00000102359|msi1|FALSE|bound_elsewhere (ssRNA)
RNA: GGGAGUUCUACAGUCCGACGAUCUUGCAAUCCACACCAAAUCAAUCUUUGAAAACAUUCCUCCAUUCGGUUCAUACAUACAGUAGAAACCACUGUGGCUGCCCUUAAUCCAGUGUGCUUAUAGGAAAUCAGUUAGCAGCUGACCAACAGAGGAUUGAGCAUCA
B13: chr7:7607225:7607326:+|3pUTR|ENSG00000164654|msi1|total|mutant (ssRNA)
RNA: GGGAGUUCUACAGUCCGACGAUCUUUGAGUGAUUUUGAUAUGCUUCACAGAGACAAAUGCUGCCAAAAUAAACAUCGAAGUACCGACAUGAGUUCUGUUCAGCAGGUUGAAAAGUCUGAUUCCGAAAAACUUUCUAAGUUUUGCAACAGAGGAUUGAGCAUCA
B14: chr3:129431351:129431457:-|3pUTR|ENSG00000129071|unk|FALSE|unique (ssRNA)
RNA: GGGAGUUCUACAGUCCGACGAUCACUUCAAAAAAGCUUAAUUAAGUACAACCAACCACCUUUCCAGCCAUAGAGAUUUUAAUUAGCCCAACUAGAAGCCUAGUGUGUGUGCUUUCUUAAUGUGUGUGCCAAUGGUGGAUCUUUCAACAGAGGAUUGAGCAUCA
B15: chr14:44928120:44928223:-|3pUTR|ENSG00000179454|unk|FALSE|unique (ssRNA)
RNA: GGGAGUUCUACAGUCCGACGAUCUAGUACAGCAGGCCUCCCAGUGCUGAUGUAAAUAUUUGAGCAGUGUUUAGUACCAUUCUUAGUGCAUAUUAAUUUUUUUAUAUAUCCUUAUAAUUUUAGUUUUUUAAGAUCUUUGCUUUUCAACAGAGGAUUGAGCAUCA
B16: chr14:44928120:44928223:-|3pUTR|ENSG00000179454|unk|total|mutant (ssRNA)
RNA: B15 RNA with U24C, A25C, U71C, A72C, U83C, A84C, U120C, A121C
B17: chr5:154817497:154817598:+|3pUTR|ENSG00000155506|msi1_unk|FALSE|overlapping (ssRNA)
RNA: GGGAGUUCUACAGUCCGACGAUCUUAUUGAGAGUAUCUGCUUUCCAGGCUGAAGUGAUUCAUUCAUUAUUCUAGUCCUGCUUUAGUCCUUUGUAAUUUGUGGUAAUUAUGCUUUUCUUUUUAAUACAAAAAAAUGUAUAAAAACAACAGAGGAUUGAGCAUCA
B18: chr12:54238554:54238587:-|3pUTR|ENSG00000094916|msi1_unk|FALSE|overlapping (ssRNA)
RNA: GGGAGUUCUACAGUCCGACGAUCGGGAGCACCCAUUUUAAACCUGGAGAGAACCAUGAUGUUUUCUUCUUCAAAUAACAAUCUAGUUUUUUUUCCCCCAGUACUAAAAUUGUAUUGUCUUUCAGACAAUAUAAUUUUUAUUUACAACAGAGGAUUGAGCAUCA
B19: chr10:73916565:73916770:+|3pUTR|ENSG00000122861|msi1|total|mutant (ssRNA)
RNA: GGGAGUUCUACAGUCCGACGAUCCUGGUUGUCAUUUUUGCAGCCGAGUCAUCUCCAUCAGCUGUAAGAAGAGACUGGGAAGACCGGCUCUGCACAGAUGGAUUUGCCUGUGCCACCCACCAGGGCGAACGACAACCGCUUUACCAACAGAGGAUUGAGCAUCA
B20: chr10:72012227:72012328:+|3pUTR|ENSG00000122863|msi1|total|mutant (ssRNA)
RNA: GGGAGUUCUACAGUCCGACGAUCCAAUGGAAGGAGCUUCAGCAGGAGGUCCUUCCCAGAAGGUUGAUUCUUGGCCUGGGUGGCCGAGGAGAUAUCCUGACCCUAAAGUCUUCCAGCCCCGGGUCAUCCUCUCCUAUACCCGGGCAACAGAGGAUUGAGCAUCA
B21: chr1:18907414:18907603:-|3pUTR|ENSG00000169991|msi1|total|mutant (ssRNA)
RNA: GGGAGUUCUACAGUCCGACGAUCCCUUGAUUUCCCUGAUAACUUGAUGUUCUUCCCUCCCUCGCCAGCCAACAACCGAGGCUCCGAGAUCUGUAAUUUCUCUGUGAGAAAGUCUGAAGGGGCCAGGCCUGGUCUCUGCUCCCUCAACAGAGGAUUGAGCAUCA
B22: chr1:42176760:42176861:-|3pUTR|ENSG00000198815|msi1|total|mutant (ssRNA)
RNA: GGGAGUUCUACAGUCCGACGAUCGUCGCUCAGAUGUCCUUUGAAGUGGGAGGGAAUCAAUCCGGGGAUAAUUUCAAAUGGAACCGAGUAUUUUGAUAUUGUUCAUUCAGAGGGUGAUGUGUACAUAUCUAUAUUGUAUAUAUGCAACAGAGGAUUGAGCAUCA

Target: T1, UNK ZnF1-6 (called full-length) (human, UniProt Q9C0B0 30-357)
T1 sequence: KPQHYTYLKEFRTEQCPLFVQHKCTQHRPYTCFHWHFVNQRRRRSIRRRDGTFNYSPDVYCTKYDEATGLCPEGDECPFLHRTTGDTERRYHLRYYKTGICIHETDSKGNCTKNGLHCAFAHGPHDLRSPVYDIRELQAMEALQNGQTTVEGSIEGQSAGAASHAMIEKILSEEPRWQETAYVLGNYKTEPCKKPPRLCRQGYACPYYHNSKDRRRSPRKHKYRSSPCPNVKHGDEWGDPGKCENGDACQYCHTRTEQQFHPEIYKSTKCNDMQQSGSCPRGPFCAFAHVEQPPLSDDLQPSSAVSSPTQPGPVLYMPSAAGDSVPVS
Assay: nsRBNS (natural sequence RNA bind-n-seq); RBNS binding buffer (assumed for nsRBNS): 25 mM Tris pH 7.5, 150 mM KCl, 3 mM MgCl2, 0.01% Triton X-100, 500 ug/ml BSA, 20 U/ml SUPERase-In, 4 C; UNK is unkempt and MSI1 is Musashi-1; names of the RNAs are library labels; protein concentration not given here; high values mean tight binding

Row | Binder | binding signal [enrichment R]
1 | B1 | 1.08
2 | B2 | 15
3 | B3 | 1.93
4 | B4 | 2.15
5 | B5 | 2.44
6 | B6 | 22.2
7 | B7 | 0.576
8 | B8 | 2.12
9 | B9 | 0.59
10 | B10 | 0.53
11 | B11 | 3.77
12 | B12 | 0.532
13 | B13 | 0.348
14 | B14 | 5.99
15 | B15 | 213
16 | B16 | 7.31
17 | B17 | 1.93
18 | B18 | 9
19 | B19 | 0.561
20 | B20 | 0.492
21 | B21 | 0.733
22 | B22 | 1.09
